From PubChem BioAssay
An excerpt weighted towards active compounds, which were near 11% of everything screened.
IMPase Li inh = qHTS Assay for Identifying the Cell-Membrane Permeable IMPase Inhibitors: Potentiation with Lithium. CHO-M1 cells, IP1 TR-FRET (IP-One), carbachol + lithium. Potency, µM (highest dose often 59.4 µM), for the others: at the highest dose activity, negative = IMPase inhibition, actives largely listed as inhibitors. 210,000 compounds, 0.35% hits; active means well fitted inhibition curve with a large enough effect; inconclusive means small, poorly fitted or top-dose-only effect; inactive means no such curve, though single readings can be large or run the other way;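 further: IP1 builds up when IMPase is blocked and the TR-FRET signal falls; potency means the concentration at half of the fitted maximal effect; plate controls were basal vehicle for no effect and high inhibitor control for full effect; nearly all actives have a fitted effect of over 50% in size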
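CHO cells stably expressing M1 receptor (2000/well, cultured 16–30 h) treated 30 min at 37C with compound plus low lithium. Cytosolic IP1 by TR-FRET (665/620 ratio and 620 channel) after 10 min lysis; AC50 by Hill fit.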
IMPase inh = qHTS Assay for Identifying the Cell-Membrane Permeable IMPase Inhibitors | Inositol monophosphatase 1 (Rattus norvegicus), P97697 | CHO-M1 cells, IP1 accumulation, HTRF TR-FRET ratio | inhibition (IP1 accumulation), % at 46.1 µM | 120,000 tested, under 10 active | AID 901, 2007; active means well fitted curve in the direction sought with a large enough effect in the signal ratio, not every such curve was filed as active; inconclusive means small, poorly fitted or top-dose-only effect, or a change in a side signal; inactive means no such curve, though single readings can be large or run the other way; the % refers to the signal ratio;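 further: cells stimulated with carbachol in lithium chloride buffer; plate controls were DMSO basal wells for no effect and reference inhibitor wells for full effect; higher means more IMPase inhibition seen as more IP1 and lower FRET ratio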
Target sequence (P97697 whole entry, looked up): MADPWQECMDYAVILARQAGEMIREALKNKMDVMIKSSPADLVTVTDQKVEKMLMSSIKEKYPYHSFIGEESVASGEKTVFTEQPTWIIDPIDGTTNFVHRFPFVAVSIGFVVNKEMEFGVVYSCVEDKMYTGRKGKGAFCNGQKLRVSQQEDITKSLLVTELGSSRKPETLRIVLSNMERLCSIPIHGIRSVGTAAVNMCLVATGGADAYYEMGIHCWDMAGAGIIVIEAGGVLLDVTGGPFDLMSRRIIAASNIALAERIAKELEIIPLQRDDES
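Seeded CHO-M1 cells were dosed with compound at up to 46 uM, stimulated with carbachol for 30 min, then lysed in IP-One detection reagents. Higher IP1 lowers the TR-FRET signal.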
PNC inhibitor = High Content Assay for Compounds that inhibit the Assembly of the Perinucleolar Compartment | PC3M PTB-GFP, PNC prevalence imaging, 16 h; hits give low values | activity change (PNC), negative = inhibition, % at 10 µM | 140,000 compounds, 3.1% hits | AID 2417, 2010;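 active means readout at or below -70, meaning at least 70% loss of cells showing the perinucleolar compartment, a nuclear body marking cancer cells; inconclusive means readout between -30 and a set limit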;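 further: plate controls were DMSO wells for no effect and camptothecin positive control wells for full effect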
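Read-out is percentage of cells bearing a perinucleolar compartment, from automated 20x imaging of fixed, Hoechst-stained PC3M PTB-GFP cells. Cells were seeded 4 h, then exposed 16 h to compound (23 nl of library stock) in duplicate plates.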
ALDH1A1 inh = qHTS Assay for Inhibitors of Aldehyde Dehydrogenase 1 (ALDH1A1) | Aldehyde dehydrogenase 1A1 (Homo sapiens), P00352 | Purified ALDH1A1, NADH fluorescence, propionaldehyde substrate | Potency, µM (top dose mostly 75.3 µM), inactives show top-dose activity, negative = inhibition, usual class: inhibitors | 220,000 compounds, 7.3% hits;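 further: potency means the concentration at half of the fitted maximal effect; plate controls were no enzyme wells and a reference inhibitor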
HPGD block = qHTS Assay for Inhibitors of HPGD (15-Hydroxyprostaglandin Dehydrogenase). 15-hydroxyprostaglandin dehydrogenase [NAD(+)] (Homo sapiens), P15428. purified HPGD, NADH fluorescence kinetic, PGE2 substrate. Potency, µM, inactives show top-dose activity change, negative = inhibition, most hits filed as inhibitors. 150,000 compounds, 4.3% hits; further: potency means the concentration at half of the fitted maximal effect
Target sequence (P15428 whole entry, looked up): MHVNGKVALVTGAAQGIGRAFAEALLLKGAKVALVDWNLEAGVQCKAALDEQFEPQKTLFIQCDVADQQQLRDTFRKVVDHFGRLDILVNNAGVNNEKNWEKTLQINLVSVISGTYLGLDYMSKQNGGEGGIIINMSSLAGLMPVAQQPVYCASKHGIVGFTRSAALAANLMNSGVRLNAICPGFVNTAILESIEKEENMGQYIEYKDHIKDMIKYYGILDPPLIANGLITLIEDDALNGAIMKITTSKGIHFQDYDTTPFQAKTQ
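NADH formation kinetics: reaction with 30 uM PGE2 and 1 mM NAD+ (final), 20 nM enzyme, Tris-HCl pH 8 with Tween 20, after 15 min compound preincubation at room temperature. Fluorescence change, last versus first of five reads.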
* marks the source's active call; other numbers are inactive results; ? = inconclusive; · = not tested or not shown; [ ] = another dose, or the depositor's remark. Unless noted, the call rests on the fitted dose curve; in most records, active means well fitted inhibition curve with a large enough effect (not every such curve was filed as active); inconclusive means small, poorly fitted or top-dose-only effect, or another doubt; inactive means no such curve, though single readings can be large or run the other way. Unless noted, on the % scale 0 is the no-effect control and ±100 the full control effect.

SMILES	IMPase Li inh	IMPase inh	PNC inhibitor	ALDH1A1 inh	HPGD block
Cc1nc2cnc(Oc3ccccc3)nc2n(CCC#N)c1=O	6%	·	·	?	-15%
COc1ccc(C(=O)C(CN2CCCC2)c2ccccc2)cc1 (configuration not stated)	23%[38.3 µM]	18	-16	25µM*	-8%
Cc1ccc(C)c(NC(=S)NNC(=O)c2cc3c(s2)CCC(C)C3)c1 (configuration not stated)	·	-7	-5	22µM*	·
COc1ccc(CCNC(=O)CCCN2C(=O)c3ccccc3C2=O)cc1	-8%	·	·	14µM*	·
NNC(=O)CCSc1ccccc1	-5%	·	·	2%[13.5 µM]	-1%
O=C(CSc1nc2ccccc2n1S(=O)(=O)c1cccc([N+](=O)[O-])c1)NCCc1ccccc1	-10%	·	-113*	6%	?
COc1ccc2cc(CN(CC3COCCO3)S(=O)(=O)c3ccc(Cl)cc3)c(=O)[nH]c2c1 (configuration not stated)	7.1µM*	8	29	?	26%
CC(=O)/C=C\C1[C@]2(C)CCCC(C)(C)C2CC[C@@]1(C)O (some centres not stated)	-6%	·	·	3%	-13%
CC(C)NC(=O)N1CCCC2(CCN(C(=O)c3csnn3)CC2)C1	1%	·	·	5%	-2%
CC(C)(C)NC(=S)Nc1cccc(C(F)(F)F)c1	7%	·	·	-1%	·
C=CCN1C(=O)C(O)(CC(=O)c2ccccc2)c2ccccc21 (configuration not stated)	-22%[38.3 µM]	-1	-4	3.5µM*	-2%
Cc1ccc(C(=O)Oc2ccc(-c3nccc(-c4ccccn4)n3)cc2)cc1	14%	-4	?	9%	-17%
Cc1cc(C)c2c(CN3CCN(Cc4ccc5c(c4)OCO5)CC3)cc(=O)oc2c1	15%[38.3 µM]	12	4	13µM*	-28%
Cc1sc2c(c1C)C(=O)NC(c1cccc(O)c1)N2 (configuration not stated)	-3%[38.3 µM]	7	-12	-5%	-22%
CCN(CC)c1ccc(/C=N/n2c(=S)[nH]nc(C)c2=O)cc1	·	-16	19	?	·
CC(C)(C)c1csc(NC(=O)Cn2cnc3ccccc3c2=O)n1	22%[38.3 µM]	4	-25	13µM*	20µM*
CCOC(=O)c1cn(CC)c2ccc(S(=O)(=O)N3CCC(C)CC3)cc2c1=O	4%[38.3 µM]	21	?	-12%	16µM*
CC(C)(C)Nc1oc(-c2ccccc2)nc1-c1cccc2ccccc12	10%	·	·	?	-8%
CS(=O)(=O)N1CCN(c2ccccc2NC(=O)c2cccs2)CC1	17%[38.3 µM]	11	-12	10µM*	-10%
CC1CCN(c2ccc(NC(=S)NC(=O)c3ccco3)cc2)CC1	1%[38.3 µM]	-3	39	?	-26%
COCCCNc1oc(COc2ccc(Cl)cc2Cl)nc1C#N	4%[38.3 µM]	5	?	0%	28µM*
O=C1CC(c2ccco2)CC(O)=C1C=NCCN1CCN(C(=O)Nc2ccc(Cl)cc2)CC1 (configuration not stated)	2%	·	-99*	4%	-4%
Cc1ccc(C(c2nnnn2CC2CCCO2)N2CCN(c3cccc(C)c3C)CC2)cc1 (configuration not stated)	40%[38.3 µM]	9	?	?	-7%
Cc1cccc(-c2nc(CSc3nc4c(c(=O)[nH]3)CCC4)c(C)o2)c1	-4%	·	56	-2%	2.8µM*
CCC(=O)NCCCCCCNC(=O)CC	21%[38.3 µM]	0	30	13%	4%
SMILES	IMPase Li inh	IMPase inh	PNC inhibitor	ALDH1A1 inh	HPGD block
Cc1ccc(C2=Nc3ccccc3NC(C)(c3ccc(C)o3)C2)o1 (configuration not stated)	27%[38.3 µM]	9	-8	22µM*	-16%
COc1ccccc1NS(=O)(=O)c1cc(C(=O)O)ccc1F	·	·	·	0%	-7%
Cc1cc(N2CCCC2)c(C)cc1C=O	20%[38.3 µM]	1	44	14µM*	-7%
O=C(/C=C/c1ccc(Cl)cc1Cl)N(Cc1ccc(Cl)cc1)C1CCS(=O)(=O)C1 (configuration not stated)	4%	·	9	3%	-8%
CNc1ccccc1C(=O)N1CCc2c([nH]c3ccccc23)C1=O	0%	·	·	?	?
CC(C)CC(=O)/C=C/n1c(=S)oc2ccccc21	2%	·	54	?	-19%
O=C(c1cc2ncc(Br)cn2n1)N1CCCCC1	-3%	·	·	?	·
C[C@H](NC(=O)c1nc[nH]c1C(=O)NC(c1ccccc1)c1ccccc1)C(=O)OC(C)(C)C	24%	·	·	2µM*	·
CC(C1CCCC(=O)C1)[N+](=O)[O-] (configuration not stated)	2%	·	·	-11%	-2%
COC(=O)c1sccc1NC(=O)c1sccc1C	-5%	4	-100*	-4%	?
CN1CCN(c2ncc3nc(-c4ccccc4)c(=O)n(-c4ccccc4)c3n2)CC1	8%	·	·	?	?
Cc1ccccc1C1CC(=O)Oc2cc(C)c(Cl)c(C)c21 (configuration not stated)	21%	·	·	4%	-1%
COC(=O)C1CCN(C(=O)/C=C/c2ccccc2)CC1	0%	·	-114*	-5%	-3%
Cc1c(NC(=O)CSc2n[nH]c(-c3ccccc3)n2)c(=O)n(-c2ccccc2)n1C	5%[38.3 µM]	-2	-8	2%	-10%
CCc1cccc(NC(=O)CSCc2cc(=O)[nH][nH]2)c1	2%[38.3 µM]	5	?	-6%	-8%
C=C(C)C1Cc2c(C)nn(-c3nc(C)cc(C)n3)c2C1 (configuration not stated)	1%[38.3 µM]	-16	6	20µM*	-17%
O=C(ON=C1CCN(S(=O)(=O)c2ccccc2)CC1)c1ccc(F)cc1	3%	-10	-100*	2%	-9%
COc1cc(NC(=O)C2CCCN2S(=O)(=O)c2cccc3cccnc23)cc(OC)c1OC (configuration not stated)	10%	-8	?	11%	-9%
CC(=O)Nc1sc2c(c1C#N)CCCCC2	-3%	-1	11	?	-12%
